According to the supplement of paper PMC6555819:

What follows are sequences tested on LXRb homodimer (NR concentration 270 nM) (assay: PBM binding z-score (relative to random genomic background probes); higher = stronger binding; sequences stand for … in GC…GCGATTGACAGCGTAGAATGAAGG).
In short: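 Regression normalization was applied to scanned fluorescence from custom Agilent 4×180K protein-binding microarrays. Before scanning, arrays were incubated 1 h with ligand-free nuclear receptor dimers, and binding was detected with antibodies against each partner (one per run). Binding z-scores use the random background probes as reference.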

Sequence | PBM binding z-score
TTACCAACGTGAAAGGTCGTTGATGCACGCCTTG | -0.169
CCTACTGCGCCACGAAAGGTCATTGATTCAGTGA | 2
TCATATAGGTAAACGTGAAAGTCGAACGATATGA | 0.105
GGAACGAGGGCAAAGTTGATAGCATCTGTCGACG | -0.272
CCTAGCAGGCCAATCTGGGTGACTCAAGGCTTGA | -0.85
TCTGCTGGGTCAGTTGGTCAGCTAACGAGCTGCC | 0.206
CCTACTAGGTCATGGTCAGCTAATCTACAGTATG | 0.291
TCTGTTAGTTGAAGGGCAACCGACGAGTCCGTTT | 0.983
TCGGCTAGGTCAACGATGGTCAGCTAATCTGCTA | -0.717
AGAATGAGGTTAATAAGATCAGGGAATTGCGGTC | 0.00596
AGAACGAGGGCAATGAGTTGATAGTACGGGTGGC | -0.473
AGTCAAAGTTCATCTAGGGAACGTAAGATATGCT | 1.64
ATAACGAGGGCACGCTGAGTTGATAGCAGAGTAG | 0.00771
ATCTGTAGGTAACCAAGTTCAGTGAATGCCGAAC | 0.153
AGAACGAGGGCACGCTGAGTTGAGAGCAGAGTAG | -0.934
CTCGAAAGGTCGTGCTGAGGTGAGTATACCAAAC | -0.153
CAAACTAGGTCCAGAGGTCAAAGTCCGCTTCCCG | 1.62
CGTCCAAGGTCAAAGGTCAGTGACGAGATGACGG | 2.01
GGAACGAGGGCAAAGTTGATAGAATCTGTCGACG | -0.45
TCTTGTAGATCAATAGAGGATAAGAAAGTGCGCT | -0.142
CGAACCAGGTCAAGGACAGTGAATCTCCGCACGC | -0.00984
CCGGCTAGGTCATGGTCAGCTAATCTACAGTATG | 0.207
